Source: PubChem BioAssay (NCI)
This is part of a sample that, as a whole, favours compounds with a hit. Of some 79,000 tested, about 15% had one in any assay. No stated cut-off is given here; in the data, active means growth inhibition above about 70%; inactive means the rest.

Key:
[1] = NCI Yeast Anticancer Drug Screen. Data for the rad50 strain (AID 155);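 further: 0% = growth of vehicle-only cultures of the same strain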; conditions: S. cerevisiae rad50 strain growth inhibition; at 50.0 µM; stronger effect = higher value
How it was run: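 A DNA repair-deficient yeast mutant serves as the test organism; compound-induced growth inhibition is calculated against vehicle-treated cells.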

[2] = NCI Yeast Anticancer Drug Screen. Data for the mec2-1 strain (AID 157); conditions: S. cerevisiae mec2-1 strain, at 50.0 µM, stronger effect = higher value
How it was run: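 Growth inhibition is read against vehicle-treated controls after compound exposure of the mec2-1 yeast strain, which is defective in DNA damage repair or cell cycle control.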

[3] = NCI Yeast Anticancer Drug Screen. Data for the sgs1 mgt1 strain (AID 161);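 further: 0% = growth of cultures given vehicle only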; conditions: S. cerevisiae sgs1 mgt1 strain, at 50.0 µM, stronger effect = higher value
How it was run: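 Compounds are added to genetically altered yeast, and growth is compared with cultures given vehicle alone to give percent inhibition.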

[4] = NCI Yeast Anticancer Drug Screen. Data for the cln2 rad14 strain (AID 165);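 further: 0% = growth equal to vehicle treated cultures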; conditions: S. cerevisiae cln2 rad14 strain, at 50.0 µM, stronger effect = higher value
How it was run: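 Growth inhibition, relative to vehicle-treated controls, is the read-out. The test organism is a yeast strain with defined genetic alterations, cln2 rad14.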

[5] = NCI Yeast Anticancer Drug Screen. Data for the bub3 strain (AID 167); conditions: S. cerevisiae bub3 mutant strain, at 50.0 µM, stronger effect = higher value
How it was run: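 Inhibition values come from growth of compound-treated mutant yeast normalised to vehicle-treated controls.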

[6] = NCI Yeast Anticancer Drug Screen. Data for the mlh1 rad18 strain (AID 175); conditions: S. cerevisiae mlh1 rad18 strain growth inhibition; at 50.0 µM; stronger effect = higher value
How it was run: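 Cells of a genetically altered yeast strain, deficient in DNA damage repair, were treated with compound. Their growth was then compared with that of vehicle-treated cultures to give inhibition.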

Measured: growth inhibition

COc1ccc(-c2cc(=O)cc(C(N)=O)o2)cc1
inactive: [1] -1.1% | [2] -1% | [3] 4.6% | [4] -13.8% | [5] 11.2% | [6] 17.2%

CCOC(=O)C(=[N+]=[N-])C(O)C1OC(c2ccccc2)OCC1O (stereo not drawn)
inactive: [1] 12.8% | [2] 18.1% | [3] 18.9% | [4] 22.1% | [5] 9.15% | [6] 24.7%

Cc1ccc([N+](=O)[O-])cc1NC(=O)Nc1cccc(Cl)c1Cl
inactive: [1] 3.55% | [2] 2.95% | [3] 9.8% | [4] 9% | [5] 18.1% | [6] 11.1%

O=C(O)c1c(Br)c(Br)c(Br)c(Br)c1C(=O)Nc1cc([N+](=O)[O-])ccc1O
inactive: [1] 14.2% | [2] -8.45% | [3] 8.9% | [4] 7.9% | [5] 4.05% | [6] 3.85%

CCOC1(COP(=O)(OCc2ccccc2)OCc2ccccc2)COC(COP(=O)(OCc2ccccc2)OCc2ccccc2)(OCC)CO1 (stereo not drawn)
inactive: [1] -30.1% | [2] -25.6% | [3] -16.2% | [4] 2.2% | [5] -3.75% | [6] -22.8%

COc1ccc(CN2C(=O)C(=O)N(C)C2=O)c2ccccc12
inactive: [1] 36.9% | [2] 4.65% | [3] 13.8% | [4] 18.1% | [5] 18.5% | [6] 23.6%

COc1ccc(NC(=O)Cc2cc3ccccc3oc2=O)cc1
inactive: [1] 8.05% | [2] 1.05% | [3] -3.75% | [4] -46.3% | [5] -0.3% | [6] 7.95%

O=C(COc1cc(Cl)c(Cl)cc1Cl)Nc1ccccc1Br
inactive: [1] 2.5% | [2] -6.9% | [3] 0.1% | [4] -15.9% | [5] 2.2% | [6] -8.85%

C/C(=N\NS(=O)(=O)c1ccccc1)c1ccccc1
inactive: [1] 5.95% | [2] 3.4% | [3] 3.5% | [4] 28.6% | [5] 1.1% | [6] 20.5%

Cc1cc(S(=O)(=O)O)ccc1Cl
inactive: [1] -27.3% | [2] -8.2% | [3] -19.3% | [4] -38.9% | [5] -0.25% | [6] -31.8%

C/C(=N\N(C)C)c1sc(-n2nc(-c3ccccc3)cc2-c2ccccc2)nc1C
inactive: [1] 10.7% | [2] -10.2% | [3] 17.6% | [4] -8% | [5] 11% | [6] 8.75%

ClC(=Nc1cccc(Cl)c1)C(Cl)=Nc1cccc(Cl)c1
inactive: [1] -6.5% | [2] -1.7% | [3] -2.05% | [4] 12.6% | [5] 6.45% | [6] 1.15%

O=c1cc(-c2ccc3c(c2)OCO3)oc2ccccc12
inactive: [1] 20.4% | [2] 1.8% | [3] 6% | [4] -2.35% | [5] -5.25% | [6] -3.8%

OC1CC=CC1
inactive: [1] 2.45% | [2] -3.5% | [3] -4.6% | [4] 0.35% | [5] 8.25% | [6] -12.8%

COc1cc(O)c2c(c1)C(=O)C1=C(C2=O)[C@@H](C)OC(C)C1 (stereo partly drawn)
inactive: [1] -4.3% | [2] 10.2% | [3] 19.9% | [4] 11.1% | [5] 12.8% | [6] 19.8%

Cc1c(-c2ccccc2)[nH]n(C2=NCCN2)c1=O
inactive: [1] 10.8% | [2] 7.45% | [3] -31.4% | [4] -6.35% | [5] -15.5% | [6] -25%

O=C(/C(N=Nc1ccccc1)=C(\O)c1ccccc1)c1ccccc1
inactive: [1] -8.15% | [2] -9.7% | [3] 2.45% | [4] 11.8% | [5] 7.05% | [6] -6.2%

c1ccc2c(c1)CCCN2c1nc(N2CCCCC2)nc(N2CCOCC2)n1
inactive: [1] 12.9% | [2] -17.9% | [3] 22.6% | [4] 22.1% | [5] 11.6% | [6] 20.1%

C=C(C(=O)O)C1CC[C@@]2(C)CCC[C@@](C)(O)C2C1 (stereo partly drawn)
inactive: [1] 21.1% | [2] -5.8% | [3] -7.75% | [4] 10.8% | [5] -3.35% | [6] 25.6%

CSCCC(NC(c1ccccc1)c1ccccc1)[P+](=O)O (stereo not drawn)
inactive: [1] -53.4% | [2] -44.8% | [3] -37.5% | [4] -5.15% | [5] -3.65% | [6] -40.1%

CC1(C)OC2CC3COC(=O)C3CC2O1 (stereo not drawn)
inactive: [1] 9.35% | [2] -4.85% | [3] -8.45% | [4] 1.6% | [5] 30.2% | [6] 17.9%

CCN(CC)CCSc1nnc(-c2cc(OC)c(OC)c(OC)c2)o1
inactive: [1] 32.5% | [2] 1.1% | [3] -21.1% | [4] 14.8% | [5] 4.2% | [6] -9.85%

O=C(CI)Nc1ccc2oc(=O)c(C(=O)O)cc2c1
inactive: [1] -7% | [2] -6.05% | [3] 4.85% | [4] -64.4% | [5] -2.9% | [6] -12.8%

C=CCCCCCCCCCO
inactive: [1] -9.2% | [2] -11% | [3] -1.9% | [4] 10.8% | [5] -18.4% | [6] -1.8%

CC(C)OC(=O)CC1CCCCC1
inactive: [1] -4% | [2] -4.4% | [3] -14.1% | [4] 2.95% | [5] 3.9% | [6] 3.15%

CN(C)CCN(C)C(=N)N
inactive: [1] -10.3% | [2] -4.25% | [3] -6.45% | [4] -7.5% | [5] -6.55% | [6] -10.9%

O=C(N/N=C/c1ccccc1F)c1ccncc1
inactive: [1] 1.1% | [2] 5% | [3] -0.95% | [4] -24.4% | [5] -7.65% | [6] 23.9%

O/N=C/c1ccccn1
inactive: [1] -0.95% | [2] -31.9% | [3] -5.6% | [4] 6.85% | [5] -9.5% | [6] 0%

CC1(c2ccccc2)OCCCO1
inactive: [1] -11.3% | [2] -7.15% | [3] -10.8% | [4] 0.65% | [5] -2.5% | [6] -0.8%

CNS(=O)(=O)c1ccc(C)cc1
inactive: [1] 2.15% | [2] -6% | [3] 0.6% | [4] 3.25% | [5] 0.45% | [6] 0.35%

O=[N+]([O-])c1ccc(SC2=NCCCN2C2CCCCC2)c(Cl)c1
inactive: [1] -0.1% | [2] -13.9% | [3] 12.8% | [4] 13.8% | [5] 12.6% | [6] -9%

Cn1c(=O)c(Br)cc2ccccc21
inactive: [1] 10.2% | [2] 13.9% | [3] 21.3% | [4] 8.45% | [5] 9.1% | [6] 33.5%

CC(=O)OC1C/C(C)=C/CCC(C)/C=C/C2(C)CCC(C(C)(C)O)C12 (stereo not drawn)
inactive: [1] 1.7% | [2] -10.3% | [3] 11.9% | [4] 2.5% | [5] 14.1% | [6] 17.6%

COc1ccc(Cc2cc(N=NC(N)=O)c(C)cc2O)cc1
inactive: [1] -7.35% | [2] -5.65% | [3] -2.55% | [4] 1.75% | [5] 3.5% | [6] 4.55%

COC(OC)c1ccccc1CO
inactive: [1] -7.6% | [2] -28.5% | [3] -6.1% | [4] -41.5% | [5] 3.65% | [6] -14.8%

Cc1ccc(CN(C)C)c(C(O)c2ccccc2)c1 (stereo not drawn)
inactive: [1] 14.9% | [2] -0.75% | [3] -0.1% | [4] 11.1% | [5] 6.6% | [6] -2.45%

O=c1c(-c2ccc(O)cc2)coc2cc(OC3OC(CO)C(O)C(O)C3O)cc(O)c12 (stereo not drawn)
inactive: [1] -35.5% | [2] -26.8% | [3] -40.8% | [4] -10.7% | [5] -60.2% | [6] -83.3%

COC(=O)[C@@]1(C(C)CC(=O)O)CCCCC1=O (stereo partly drawn)
inactive: [1] -11.6% | [2] -16.4% | [3] -38.2% | [4] -7.35% | [5] -20.8% | [6] -13.2%
